The record followed here is PubChem BioAssay (Tox21).

Molecules are shown by their SMILES. Records with an inconclusive call do not appear. Entries that show only a call come without a potency. Values without a mark were called inactive. Active and inactive are the calls of the source. Calls follow the shape of the dose curve; as a rule, active = well fitted cell-killing curve with a large enough effect in the repeat runs; inconclusive = weak or mixed curves; inactive = flat fitted curve, though single readings scatter.

The nature of the test: qHTS assay to identify small molecule antagonists of the estrogen related receptor (ERR) signaling pathway from Tox21 library - cell viability counter screen (AID 1224834). Also: nearly all actives have a fitted effect of over 30% in size. The settings on record: ERR reporter cells viability, CellTiter-Fluor, 17.5 h; series mostly up to 92.4 µM; viability change, negative = cytotoxic: at the top concentration. The source says: National Center for Advancing Translational Sciences [NCATS]
NIH Chemical Genomics Center [NCGC]
U.S. Environmental Protection Agency [EPA]
National Institutes of Environmental Health Sciences [NIEHS]
National Toxicology Program [NTP]
U.S. Food and Drug Administration [FDA]
Estrogen related receptors (ERRs), the first orphan nuclear receptors discovered, play an important role in the control of cellular energy metabolism. ERRs are required for high-energy production in response to the environmental challenges. ERR-alpha was also identified as an adverse marker for breast cancer progression; ERR-alpha-positive tumors have a poor prognosis. To screen and to identify environmental compounds that perturb the ERR signaling pathways could provide valuable information for potential therapeutic or preventive measures in the treatment of metabolic disease. To differentiate true ERR antagonists or agonist from cytotoxic substances, the assay is multiplexed with cell viability assay.
Tox21 Assay Protocol Summary:
The ERR cells were dispensed at 2,000 cells/5 ul/well in 1536-well white plates using a Multidrop dispenser. After the assay plates were incubated at a 37 C/5% CO2 incubator for 6 hours, 23 nL of compounds dissolved in DMSO, positive and negative controls or DMSO only was transferred to the assay plate by a pin tool. The plates were incubated at 37 C for 17.5 hours. 1 ul/well of CellTiter-Fluor reagent was added into the assay plates using a Flying Reagent Dispenser. After 30-minute incubation at 37 C/5% CO2, the fluorescence intensity in the plates was measured using a ViewLux plate reader.
For `CCO[Si](CCC#N)(OCC)OCC`, the Potency entry is “inactive”.

For `CC(=O)Oc1ccc(C)cc1`, the Potency entry was “inactive”.

As for `COc1cc(OC)c(C(=O)CCCN2CCCC2)c(OC)c1`, the Potency result was “inactive”.

Turning to `COc1ccc(C)cc1N`, the Potency entry was “inactive”.

Take `O=C1CCCC1`: the Potency entry is “inactive”.

In the case of `O=C(O)c1ccccc1C(=O)O`, the Potency result is “inactive”.

Regarding `NCCCCCCN`, the Potency entry is “inactive”.

Regarding `C=CCc1ccc(OC)c(OC)c1`, the Potency result is “inactive”.

Turning to `CC(CCl)OP(=O)(OC(C)CCl)OC(C)CCl` (stereo not given), the Potency result was “inactive”.

As to `COC(=O)c1cccnc1`, the Potency result was “inactive”.

`C=CC(C)CCCC(C)(C)O` (stereo not given): the Potency result was “inactive”.

As to `CCNC(=S)NCC`, the Potency result was “inactive”.

`Cc1ccc([N+](=O)[O-])cc1S(=O)(=O)O`: the Potency result is “inactive”.

For `CC(=O)OCc1ccccc1`, the Potency entry is “inactive”.

Turning to `CC(C)CC(=O)CC(C)CC(C)C` (stereo not given), the Potency result is “inactive”.

Take `CN/C(=C\[N+](=O)[O-])NCCSCc1csc(CN(C)C)n1`: the Potency result was “inactive”.

On to `CCOCCOCCOCCO`, for which the Potency entry is “inactive”.

On to `OCc1cccc(Oc2ccccc2)c1`, for which the Potency result was “inactive”.

On to `CC(=O)CC(C)(C)O`, for which the Potency entry was “inactive”.

With `CCNc1cccc(C)c1`, the Potency entry was “inactive”.

Regarding `N[C@H](Cc1c[nH]c2ccccc12)C(=O)O`, the Potency result is “inactive”.

Consider `CCOC(=O)n1ccn(C)c1=S`, for which the Potency entry was “inactive”.

`C=CC(=O)OCCC(=O)O`: the Potency entry is “inactive”.

With `C=C(C)[C@H]1CC=C(C)C(=O)C1`, the Potency entry was “inactive”.

Consider `CN1C(=O)CC[C@H]1c1cccnc1`, for which the Potency entry was “inactive”.

Take `C=C(C)CNCC`: the Potency entry is “inactive”.

On to `COc1ccc([N+](=O)[O-])cc1N`, for which the “viability change, negative = cytotoxic” value is -8.66%.

Consider `CSc1ccc(Cl)cc1`, for which the Potency entry was “inactive”.

Turning to `O=C(O)c1cc2ccccc2cc1O`, the Potency entry is “inactive”.

As to `CCCCCCO`, the Potency entry is “inactive”.

For `COCCOC(=O)c1ccccc1C(=O)OCCOC`, the Potency result was “inactive”.

As to `CC(=O)OCCOC(C)=O`, the Potency result is “inactive”.

For `CC(C)(Oc1ccc(CCNC(=O)c2ccc(Cl)cc2)cc1)C(=O)O`, the Potency entry is “inactive”.

For the molecule `CCCCCCCCCCO`, the Potency entry was “inactive”.

For `CCCCCCCCCCN`, the Potency entry is “inactive”.

As to `CCOCC(=O)O`, the Potency entry is “inactive”.

On to `Nc1nc(N)nc(-c2ccccc2)n1`, for which the Potency entry is “inactive”.

Take `Clc1ccccn1`: the Potency entry is “inactive”.

`CC(C)OC(=O)COc1ccc(Cl)cc1Cl`: the Potency entry is “inactive”.

Regarding `Cc1ccc2ncccc2c1`, the Potency result was “inactive”.
